PubChem BioAssay (EPA / NIEHS)
Where “and” joins values, the source holds several entries; their conditions need not be identical. Identical values can stand only once. Results filed as inconclusive are left out. The source holds several records for some structures; these can differ, active in one and inactive in another. Calls of active or inactive are those of the source. Rule for the calls, unless noted: active = hit-call score of the fitted dose curve at least 0.9, where 1 is the maximum; inconclusive = response in the unintended direction; inactive = score below 0.9.

Legend:
[1] = ATG_TCF_b_cat_CIS: Attagene CIS-FACTORIAL HepG2 Assay for human T-Cell-Factor with beta-catenin (TCF/b-cat) (AID 2282965; active = hit-call score of the fitted dose curve at least 0.9, where 1 is the maximum; inactive = score below 0.9); conditions: HepG2 TCF/beta-catenin cis-reporter transcription, actives raise or lower the signal
In short: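 Measured: reporter mRNA in HepG2 transiently transfected with cis-promoter reporter units, 24 h after chemical addition. Fitting was bidirectional, DMSO as negative control.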

[2] = ATG_TAL_CIS: Attagene CIS-FACTORIAL HepG2 Assay for human TAL Basal Promoter (AID 2282966; active = hit-call score of the fitted dose curve at least 0.9, where 1 is the maximum; inactive = score below 0.9;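 note: background control endpoint measuring basal TAL promoter reporter mRNA not a specific factor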); conditions: HepG2 Attagene cis-factorial TAL promoter reporter; actives raise or lower the signal
In short: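 In this cell-based multiplex, HepG2 liver cells bearing cis-promoter reporter constructs are dosed for 24 hours. Total RNA is reverse-transcribed and amplified, labelled fragments are sized by capillary electrophoresis, and signal changes are fitted bidirectionally versus DMSO.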

[3] = ATG_TGFb_CIS: Attagene CIS-FACTORIAL HepG2 Assay for human Transforming Growth Factor (TGF) (AID 2282967; active = hit-call score of the fitted dose curve at least 0.9, where 1 is the maximum; inactive = score below 0.9); conditions: HepG2 Attagene CIS TGFb reporter, mRNA transcription; actives raise or lower the signal
In short: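 HepG2 cells transiently transfected with cis-promoter-driven multiplexed reporter units; 24 h compound exposure. Reporter mRNA measured by RT-PCR, 6-FAM labeling, HpaI digestion and capillary electrophoresis; bidirectional fit versus DMSO baseline.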

[4] = molecular target: Nuclear receptor subfamily 1 group I member 3 (Homo sapiens) (UniProt Q14994); experiment: ATG_CAR_TRANS: Attagene TRANS-FACTORIAL HepG2 Assay for human Constitutive Androstane Receptor (CAR) (AID 2282969); conditions: HepG2 Attagene TRANS-FACTORIAL CAR reporter;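 note: activators raise reporter mRNA above DMSO so AC50 marks induction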
Chain of Nuclear receptor subfamily 1 group I member 3 (Homo sapiens) (Q14994 whole entry, looked up, the tested form may be a part): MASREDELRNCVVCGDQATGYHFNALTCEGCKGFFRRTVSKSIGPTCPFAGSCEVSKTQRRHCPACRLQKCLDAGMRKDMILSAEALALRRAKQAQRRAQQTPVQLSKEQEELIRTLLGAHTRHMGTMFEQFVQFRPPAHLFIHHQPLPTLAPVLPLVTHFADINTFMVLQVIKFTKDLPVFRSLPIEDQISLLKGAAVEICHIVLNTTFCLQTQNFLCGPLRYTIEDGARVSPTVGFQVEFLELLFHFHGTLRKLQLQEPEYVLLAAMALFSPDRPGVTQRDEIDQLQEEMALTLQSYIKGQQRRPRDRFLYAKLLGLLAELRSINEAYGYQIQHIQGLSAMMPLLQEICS
In short: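 Readout is reporter mRNA induction, quantified by fluorescent primer extension and capillary electrophoresis after RT-PCR. Cells were HepG2 transiently carrying chimeric NR-Gal4 constructs with GAL4-UAS reporters, treated for 24 h; activity scored upward from DMSO.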

[5] = molecular target: X-box-binding protein 1 (Homo sapiens) (UniProt P17861); experiment: ATG_Xbp1_CIS: Attagene CIS-FACTORIAL HepG2 Assay for human X-box Binding Protein 1 (XBP1) (AID 2282972; active = hit-call score of the fitted dose curve at least 0.9, where 1 is the maximum; inactive = score below 0.9); conditions: HepG2 XBP1 cis-element reporter, Attagene multiplex; actives raise or lower the signal
Chain of X-box-binding protein 1 (Homo sapiens) (P17861 whole entry, looked up): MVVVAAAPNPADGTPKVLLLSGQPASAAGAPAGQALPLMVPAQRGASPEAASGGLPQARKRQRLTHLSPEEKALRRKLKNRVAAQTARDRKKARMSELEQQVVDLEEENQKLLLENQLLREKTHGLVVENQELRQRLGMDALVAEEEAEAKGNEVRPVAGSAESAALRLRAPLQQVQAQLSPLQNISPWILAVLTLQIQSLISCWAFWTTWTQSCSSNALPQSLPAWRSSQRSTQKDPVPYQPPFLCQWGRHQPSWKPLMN
In short: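 HepG2 cells transiently transfected with multiple cis-element reporter units report endogenous TF activity; 24 h exposure, then reporter mRNA measured by RT-PCR, 6-FAM labelling, HpaI digestion and capillary electrophoresis. Bidirectional fitting versus DMSO.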

[6] = ATG_M_19_TRANS: Attagene TRANS-FACTORIAL HepG2 Assay for M19 Transcription Factor (Internal Marker) (AID 2282974); conditions: HepG2 Attagene TRANS-FACTORIAL M19 internal marker reporter
In short: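 Transfected HepG2 (GAL4-UAS MRTUs), 24 h compound, TriZol RNA, DNase-treated RT, reporter PCR, FAM label, HpaI digest, CE fluorescence; gain vs DMSO.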

[7] = ATG_GAL4_TRANS: Attagene TRANS-FACTORIAL HepG2 Assay for GAL4 (Internal Marker) (AID 2282976); conditions: HepG2 Attagene TRANS GAL4 internal marker reporter
In short: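 RT-PCR/capillary electrophoresis readout of reporter mRNA. HepG2, transient MRTU transfection (GAL4-UAS reporters), 24 h compound exposure. Background-control endpoint, positive direction vs DMSO baseline.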

[8] = molecular target: Oxysterols receptor LXR-alpha (Homo sapiens) (UniProt Q13133); experiment: ATG_LXRa_TRANS: Attagene TRANS-FACTORIAL HepG2 Assay for human Liver X Receptor alpha (LXRa) (AID 2282980); conditions: HepG2 Attagene TRANS reporter, LXRa transactivation
Chain of Oxysterols receptor LXR-alpha (Homo sapiens) (Q13133 whole entry, looked up, the tested form may be a part): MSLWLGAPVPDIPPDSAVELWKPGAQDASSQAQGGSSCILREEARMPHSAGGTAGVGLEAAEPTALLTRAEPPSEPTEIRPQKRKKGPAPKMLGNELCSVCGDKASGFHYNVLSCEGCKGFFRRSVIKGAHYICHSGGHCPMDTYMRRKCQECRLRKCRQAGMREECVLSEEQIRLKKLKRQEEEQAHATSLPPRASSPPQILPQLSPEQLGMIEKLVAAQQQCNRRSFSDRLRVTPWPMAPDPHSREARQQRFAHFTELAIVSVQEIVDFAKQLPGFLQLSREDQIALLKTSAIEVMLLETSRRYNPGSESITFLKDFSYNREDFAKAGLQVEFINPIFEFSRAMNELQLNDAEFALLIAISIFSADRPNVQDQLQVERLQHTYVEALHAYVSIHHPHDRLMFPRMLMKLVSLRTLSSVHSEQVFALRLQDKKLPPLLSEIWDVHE
In short: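 Read-out: reporter transcript levels by RT-PCR plus capillary electrophoresis, fluorescence intensity. Transiently transfected HepG2, exogenous NR-GAL4 chimera, GAL4-UAS reporters; 24 h compound exposure. Activity = increase over DMSO negative control.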

[9] = molecular target: Oxysterols receptor LXR-beta (Homo sapiens) (UniProt P55055); experiment: ATG_LXRb_TRANS: Attagene TRANS-FACTORIAL HepG2 Assay for human Liver X Receptor beta (LXRb) (AID 2282981); conditions: HepG2 Attagene TRANS GAL4-LXRb reporter, mRNA
Chain of Oxysterols receptor LXR-beta (Homo sapiens) (P55055 whole entry, looked up, the tested form may be a part): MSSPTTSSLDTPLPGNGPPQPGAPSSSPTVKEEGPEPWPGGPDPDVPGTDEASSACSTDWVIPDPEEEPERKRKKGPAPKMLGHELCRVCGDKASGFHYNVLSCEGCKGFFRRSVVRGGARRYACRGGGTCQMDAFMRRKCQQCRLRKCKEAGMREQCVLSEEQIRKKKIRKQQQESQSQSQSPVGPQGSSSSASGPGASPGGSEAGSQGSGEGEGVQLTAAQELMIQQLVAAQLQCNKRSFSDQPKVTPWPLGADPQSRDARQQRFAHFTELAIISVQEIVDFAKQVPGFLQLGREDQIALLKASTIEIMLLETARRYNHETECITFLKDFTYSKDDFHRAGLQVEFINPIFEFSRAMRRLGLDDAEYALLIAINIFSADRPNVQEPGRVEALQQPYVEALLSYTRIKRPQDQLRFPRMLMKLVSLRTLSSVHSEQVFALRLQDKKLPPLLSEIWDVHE
In short: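 Transient transfection HepG2 (multiplexed RTUs, GAL4-UAS); NR-Gal4 chimera; 24 h exposure; RNA → RT-PCR → 6-FAM primer extension → HpaI → CE; increase vs DMSO.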

[10] = molecular target: Hepatocyte nuclear factor 4-alpha (Homo sapiens) (UniProt P41235); experiment: ATG_HNF4a_TRANS: Attagene TRANS-FACTORIAL HepG2 Assay for human Hepatocyte Nuclear Factor 4 alpha (HNF4a) (AID 2282982); conditions: HepG2 HNF4a transactivation reporter, mRNA readout
Chain of Hepatocyte nuclear factor 4-alpha (Homo sapiens) (P41235 whole entry, looked up, the tested form may be a part): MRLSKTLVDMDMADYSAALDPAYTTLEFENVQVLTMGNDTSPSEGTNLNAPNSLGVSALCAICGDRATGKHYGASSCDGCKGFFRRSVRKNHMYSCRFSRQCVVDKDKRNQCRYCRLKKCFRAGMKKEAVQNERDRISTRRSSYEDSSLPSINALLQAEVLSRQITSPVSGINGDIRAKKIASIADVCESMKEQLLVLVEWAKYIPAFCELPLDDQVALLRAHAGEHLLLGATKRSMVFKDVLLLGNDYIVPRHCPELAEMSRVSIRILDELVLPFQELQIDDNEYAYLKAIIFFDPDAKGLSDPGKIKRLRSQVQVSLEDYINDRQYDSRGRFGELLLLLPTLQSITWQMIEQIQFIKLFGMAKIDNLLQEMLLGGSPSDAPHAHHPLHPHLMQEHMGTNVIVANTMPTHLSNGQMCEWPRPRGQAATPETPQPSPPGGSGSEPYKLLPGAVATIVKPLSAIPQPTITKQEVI
In short: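 Readout is fluorescent reporter-transcript fragments resolved by capillary electrophoresis after RT-PCR from HepG2 cells dosed for 24 h. Cells carried transfected GAL4-UAS reporter constructs measuring exogenous NR-GAL4 chimera activity; DMSO served as baseline.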

[11] = ATG_M_06_TRANS: Attagene TRANS-FACTORIAL HepG2 Assay for M06 Transcription Factor (Internal Marker) (AID 2282983); conditions: HepG2 Attagene TRANS M06 internal marker reporter
In short: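 After a 24 h chemical treatment of transfected HepG2, RNA underwent DNase I treatment, reverse transcription and reporter-specific PCR; labelled, HpaI-digested products were sized by capillary electrophoresis. Signal increase relative to DMSO defined activity.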

[12] = ATG_M_32_TRANS: Attagene TRANS-FACTORIAL HepG2 Assay for M32 Transcription Factor (Internal Marker) (AID 2282984); conditions: HepG2 Attagene TRANS M32 internal marker reporter;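 note: transcript level of a background control reporter unit measured by RT-PCR and capillary electrophoresis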
In short: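 Measures reporter mRNA induction in human HepG2 liver cells after 24 h chemical treatment. Transcripts from transiently transfected GAL4-UAS reporter units are amplified, fluorescently labelled and sized by capillary electrophoresis; gain of signal relative to DMSO.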

[13] = molecular target: Nuclear receptor subfamily 4 group A member 2 (Homo sapiens) (UniProt P43354); experiment: ATG_NURR1_TRANS: Attagene TRANS-FACTORIAL HepG2 Assay for human Nuclear Receptor Related Protein 1 (NURR1) (AID 2282985); conditions: HepG2 Attagene TRANS reporter, mRNA readout
Chain of Nuclear receptor subfamily 4 group A member 2 (Homo sapiens) (P43354 whole entry, looked up, the tested form may be a part): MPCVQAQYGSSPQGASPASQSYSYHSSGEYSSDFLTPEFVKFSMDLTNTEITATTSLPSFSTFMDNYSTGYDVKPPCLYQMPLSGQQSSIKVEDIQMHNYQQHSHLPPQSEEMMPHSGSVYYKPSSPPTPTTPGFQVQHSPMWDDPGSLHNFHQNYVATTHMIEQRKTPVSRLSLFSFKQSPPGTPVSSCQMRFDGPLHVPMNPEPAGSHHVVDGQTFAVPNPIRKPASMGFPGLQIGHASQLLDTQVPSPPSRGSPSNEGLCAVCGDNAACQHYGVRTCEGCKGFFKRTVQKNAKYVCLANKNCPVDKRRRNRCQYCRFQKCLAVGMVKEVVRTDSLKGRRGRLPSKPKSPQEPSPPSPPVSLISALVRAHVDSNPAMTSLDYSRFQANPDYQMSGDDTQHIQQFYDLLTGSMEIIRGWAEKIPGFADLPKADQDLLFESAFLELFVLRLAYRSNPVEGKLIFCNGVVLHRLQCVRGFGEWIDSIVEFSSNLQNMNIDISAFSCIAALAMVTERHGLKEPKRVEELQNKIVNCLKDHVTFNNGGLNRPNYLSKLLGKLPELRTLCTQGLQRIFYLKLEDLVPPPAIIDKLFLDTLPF
In short: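 Transient transfection of HepG2, human liver cells, with multiple GAL4-UAS reporter transcription units. Cells dosed 24 h, RNA isolated, reverse-transcribed, PCR-amplified, FAM-labelled, HpaI-digested, sized by capillary electrophoresis. DMSO served as negative control.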

[14] = molecular target: Transcriptional activator Myb (Homo sapiens) (UniProt P10242); experiment: ATG_Myb_CIS: Attagene CIS-FACTORIAL HepG2 Assay for human Myeloblastosis (Myb) Proto-Oncogene Transcription Factor (AID 2282986; active = hit-call score of the fitted dose curve at least 0.9, where 1 is the maximum; inactive = score below 0.9); conditions: HepG2 Attagene CIS-FACTORIAL Myb reporter transcription; actives raise or lower the signal
In short: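 After 24 h of compound dosing, total RNA from transfected HepG2 cells is reverse-transcribed and the reporter sequences amplified, labeled and separated by capillary electrophoresis. Values come from bidirectional fitting against DMSO.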

[15] = ATG_VDRE_CIS: Attagene CIS-FACTORIAL HepG2 Assay for human Vitamin D Receptor Element (VDRE) (AID 2282968; active = hit-call score of the fitted dose curve at least 0.9, where 1 is the maximum; inactive = score below 0.9); conditions: HepG2 VDRE cis-reporter transcription, actives raise or lower the signal
In short: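 Reporter mRNA induction, quantified by capillary electrophoresis of fluorescently labelled RT-PCR products, was read 24 h after dosing HepG2 cells carrying transiently transfected cis-regulated reporter units; gain or loss relative to DMSO.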

[16] = molecular target: Estrogen receptor (Homo sapiens) (UniProt P03372); experiment: ATG_ERa_TRANS: Attagene TRANS-FACTORIAL HepG2 Assay for human Estrogen Receptor alpha (ERa) (AID 2282970); conditions: HepG2 Attagene TRANS ERa GAL4 reporter, mRNA
Chain of Estrogen receptor (Homo sapiens) (P03372 whole entry, looked up, the tested form may be a part): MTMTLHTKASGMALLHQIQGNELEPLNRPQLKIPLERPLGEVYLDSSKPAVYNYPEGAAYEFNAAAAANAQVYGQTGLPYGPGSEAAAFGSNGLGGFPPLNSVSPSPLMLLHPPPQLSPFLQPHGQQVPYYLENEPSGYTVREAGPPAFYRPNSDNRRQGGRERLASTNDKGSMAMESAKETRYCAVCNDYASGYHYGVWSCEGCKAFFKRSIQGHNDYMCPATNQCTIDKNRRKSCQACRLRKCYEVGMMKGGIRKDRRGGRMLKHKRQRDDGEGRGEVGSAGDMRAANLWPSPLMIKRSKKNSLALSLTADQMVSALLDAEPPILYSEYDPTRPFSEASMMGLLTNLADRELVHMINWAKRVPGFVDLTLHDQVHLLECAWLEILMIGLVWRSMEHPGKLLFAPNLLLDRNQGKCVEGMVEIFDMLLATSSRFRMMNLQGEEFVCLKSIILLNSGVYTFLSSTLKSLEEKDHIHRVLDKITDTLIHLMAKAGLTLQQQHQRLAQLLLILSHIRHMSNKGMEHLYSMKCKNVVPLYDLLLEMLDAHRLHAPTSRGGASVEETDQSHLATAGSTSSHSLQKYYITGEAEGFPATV
In short: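 After 24 h of compound treatment, RNA from HepG2 cells bearing transfected GAL4-UAS reporter constructs is converted to cDNA, amplified and fluorescently labelled. Capillary electrophoresis resolves the ERa-linked reporter; DMSO serves as negative control.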

[17] = molecular target: Estrogen-related receptor gamma (Homo sapiens) (UniProt P62508); experiment: ATG_ERRg_TRANS: Attagene TRANS-FACTORIAL HepG2 Assay for human Estrogen-Related Receptor gamma (ERRg) (AID 2282977); conditions: HepG2 Attagene TRANS reporter, ERRg transactivation;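 note: hits increase reporter signal over DMSO so potencies reflect activators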
In short: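 Transfect HepG2 with multiple GAL4-UAS reporter transcription units; dose chemicals 24 h; isolate RNA, reverse-transcribe with oligo(dT), PCR-amplify, label with 6-FAM, digest with HpaI; size fragments by capillary electrophoresis. DMSO serves as negative control.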

[18] = molecular target: Glucocorticoid receptor (Homo sapiens) (UniProt P04150); experiment: ATG_GR_TRANS: Attagene TRANS-FACTORIAL HepG2 Assay for human Glucocorticoid Receptor (GR) (AID 2282978); conditions: HepG2 Attagene TRANS GR reporter, mRNA transcription;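 note: activators score as hits since higher reporter transcript over DMSO is fitted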
Chain of Glucocorticoid receptor (Homo sapiens) (P04150 whole entry, looked up): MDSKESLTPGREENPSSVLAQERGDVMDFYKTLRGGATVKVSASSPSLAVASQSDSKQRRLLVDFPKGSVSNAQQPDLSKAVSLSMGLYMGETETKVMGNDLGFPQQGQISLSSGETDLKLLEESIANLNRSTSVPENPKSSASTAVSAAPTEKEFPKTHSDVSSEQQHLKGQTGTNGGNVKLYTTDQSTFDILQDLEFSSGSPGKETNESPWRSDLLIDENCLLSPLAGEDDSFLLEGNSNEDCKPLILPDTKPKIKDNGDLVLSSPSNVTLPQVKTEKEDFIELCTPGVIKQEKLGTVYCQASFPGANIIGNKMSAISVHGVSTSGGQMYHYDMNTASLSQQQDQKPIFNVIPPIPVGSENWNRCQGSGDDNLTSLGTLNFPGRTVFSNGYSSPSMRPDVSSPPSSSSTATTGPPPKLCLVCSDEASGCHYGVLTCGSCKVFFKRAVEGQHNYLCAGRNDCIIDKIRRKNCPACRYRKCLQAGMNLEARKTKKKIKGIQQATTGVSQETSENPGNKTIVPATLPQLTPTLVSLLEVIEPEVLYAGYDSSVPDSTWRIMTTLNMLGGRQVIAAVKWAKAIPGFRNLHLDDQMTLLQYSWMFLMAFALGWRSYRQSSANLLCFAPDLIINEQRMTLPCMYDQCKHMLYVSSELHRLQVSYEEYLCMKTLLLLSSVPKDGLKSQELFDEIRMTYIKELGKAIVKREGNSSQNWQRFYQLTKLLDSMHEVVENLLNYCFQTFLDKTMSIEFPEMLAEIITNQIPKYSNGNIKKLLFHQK
In short: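 After 24 h incubation with test chemical, transfected HepG2 cells were lysed for RNA; reporter cDNA was amplified, FAM-labelled, HpaI-digested and sized on a capillary analyser. Signal gain relative to DMSO was scored.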

[19] = molecular target: Bile acid receptor (Homo sapiens) (UniProt Q96RI1); experiment: ATG_FXR_TRANS: Attagene TRANS-FACTORIAL HepG2 Assay for Farnesoid X Receptor (FXR) (AID 2282979); conditions: HepG2 Attagene TRANS FXR-GAL4 reporter transcription;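 note: hits raise reporter mRNA above DMSO so AC50 marks FXR activation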
Chain of Bile acid receptor (Homo sapiens) (Q96RI1 whole entry, looked up, the tested form may be a part): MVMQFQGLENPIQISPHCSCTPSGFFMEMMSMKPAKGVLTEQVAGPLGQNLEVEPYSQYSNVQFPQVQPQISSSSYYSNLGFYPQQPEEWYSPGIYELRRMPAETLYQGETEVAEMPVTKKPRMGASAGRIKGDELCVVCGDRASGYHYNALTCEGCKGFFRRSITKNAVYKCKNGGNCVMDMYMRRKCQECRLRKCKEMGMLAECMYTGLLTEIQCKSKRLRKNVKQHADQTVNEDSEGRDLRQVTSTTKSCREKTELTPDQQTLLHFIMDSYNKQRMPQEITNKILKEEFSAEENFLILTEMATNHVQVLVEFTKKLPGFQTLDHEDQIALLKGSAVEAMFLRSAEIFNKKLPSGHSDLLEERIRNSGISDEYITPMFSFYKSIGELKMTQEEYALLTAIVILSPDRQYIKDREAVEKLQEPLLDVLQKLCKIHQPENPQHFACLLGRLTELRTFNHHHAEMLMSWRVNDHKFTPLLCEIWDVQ
In short: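 Read-out: fluorescent reporter transcripts quantified by capillary electrophoresis after RT-PCR of total RNA. Source cells were HepG2 transiently carrying chimeric NR-GAL4 plus GAL4-UAS reporter units, dosed 24 h. Activity fitted upward relative to DMSO baseline.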

[20] = molecular target: Steroid hormone receptor ERR1 (Homo sapiens) (UniProt P11474); experiment: ATG_ERRa_TRANS: Attagene TRANS-FACTORIAL HepG2 Assay for human Estrogen-Related Receptor alpha (ERRa) (AID 2282971); conditions: HepG2 Attagene TRANS reporter, ERRa transactivation
Chain of Steroid hormone receptor ERR1 (Homo sapiens) (P11474 whole entry, looked up, the tested form may be a part): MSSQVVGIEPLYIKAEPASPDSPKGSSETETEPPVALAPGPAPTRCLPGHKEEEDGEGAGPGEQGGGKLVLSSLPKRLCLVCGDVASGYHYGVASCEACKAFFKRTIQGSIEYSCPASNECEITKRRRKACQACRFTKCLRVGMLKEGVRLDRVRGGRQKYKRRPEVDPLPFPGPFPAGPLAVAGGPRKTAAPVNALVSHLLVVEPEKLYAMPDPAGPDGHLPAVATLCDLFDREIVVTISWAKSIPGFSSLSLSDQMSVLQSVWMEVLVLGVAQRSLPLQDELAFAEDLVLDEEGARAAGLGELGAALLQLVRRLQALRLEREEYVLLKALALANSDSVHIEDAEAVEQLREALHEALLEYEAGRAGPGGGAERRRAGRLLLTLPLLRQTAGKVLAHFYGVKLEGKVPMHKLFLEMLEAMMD
In short: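 Transfected HepG2, 24 h dosing, ERRa-Gal4 chimera driving GAL4-UAS reporter. Readout: reporter mRNA via RT-PCR plus capillary electrophoresis (fluorescence). Positive direction vs DMSO control.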

Measured: AC50

CCC(C)(C)C1CCC(O)CC1 (stereo not drawn)
active: [1] 100 µM
inactive: [1] | [2] | [3] | [4] | [5] | [6] | [7] | [8] | [9] | [10] | [11] | [12] | [13] | [14]

CC(O)CO (stereo not drawn)
not listed: [4] | [6] | [8] | [9] | [10] | [12] | [13] | [20]
inactive: all other assays above

CCCCCCCCCCCCc1ccccc1S(=O)(=O)O
not listed: [7] | [10] | [11] | [17] | [20]
inactive: all other assays above

CC(C)(C)c1cc(C(C)(C)C)c(O)c(C(C)(C)C)c1
active: [1] 87.1 µM | [5] 20.3 µM | [19] 27.8 µM | [13] 431 nM and 1.32 µM
inactive: [1] | [2] | [3] | [4] | [16] | [5] | [6] | [7] | [18] | [19] | [8] | [9] | [10] | [11] | [12] | [14]

O=C(O)c1ccccc1C(c1ccc(O)cc1)c1ccc(O)cc1
active: [1] 166 µM
inactive: [1] | [2] | [3] | [20] | [5] | [6] | [7] | [17] | [18] | [8] | [9] | [10] | [11] | [12] | [13] | [14]

CC[C@H](C)[C@@H](C(=O)O)n1sc2ccccc2c1=O
not listed: [7] | [8] | [9] | [11] | [17] | [18] | [19] | [20]
inactive: all other assays above

CCC(=C(c1ccc(O)cc1)c1ccc(OCCN(C)C)cc1)c1ccccc1
inactive: [1] | [2] | [3] | [4] | [20] | [5] | [6] | [7] | [17] | [18] | [19] | [8] | [9] | [10] | [11] | [12] | [13] | [14]
active: [1] 3.39 µM | [2] 10.4 µM | [5] 11.2 µM and 2.37 µM | [14] 11.3 µM
